Screening data: PubChem BioAssay, several laboratories
A selection: hits, their analogues and other compounds. The true share with any hit is near 27%.
CYP2C9 activ – CYP2C9 (human) activation. activation factor at 5 µM. recombinant CYP2C9, luciferin-H conversion, luminescence; active compounds read high; factor 1 = untreated enzyme, 0 = blocked. P11712. 1.4% of 96,000 active. AID 1024;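 active means activation factor of 2 or more for CYP2C9 at a 5 µM dose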;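 further: 0 = sulfaphenazole-blocked wells and 1 = vehicle-only wells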
Target sequence (P11712 whole entry, looked up): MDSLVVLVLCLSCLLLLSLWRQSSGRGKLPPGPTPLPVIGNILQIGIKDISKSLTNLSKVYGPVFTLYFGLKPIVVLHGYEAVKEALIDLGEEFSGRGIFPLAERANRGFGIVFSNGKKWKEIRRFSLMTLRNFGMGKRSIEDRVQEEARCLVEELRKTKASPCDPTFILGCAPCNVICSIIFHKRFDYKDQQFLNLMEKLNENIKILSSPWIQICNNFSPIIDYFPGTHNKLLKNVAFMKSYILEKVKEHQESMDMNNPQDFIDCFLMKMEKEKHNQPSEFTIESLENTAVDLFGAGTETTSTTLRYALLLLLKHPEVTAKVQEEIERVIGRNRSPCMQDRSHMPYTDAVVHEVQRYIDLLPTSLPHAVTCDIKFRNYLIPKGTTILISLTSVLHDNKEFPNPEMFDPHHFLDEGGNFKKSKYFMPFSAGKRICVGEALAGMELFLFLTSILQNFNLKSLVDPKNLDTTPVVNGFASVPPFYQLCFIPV
CYP2C19 inhib – human CYP2C19 inhibition; P33261; CYP2C19 Supersomes, luciferin-H EGE luminescence, 30 min; inhibition, % at 5 µM; 21% of 96,000 active; AID 778;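 active means CYP2C19 inhibition above a set limit at 5 µM in the primary screen, cut at about 50% in these data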;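 further: plate controls were negative control wells for no effect and 2.5 mM tranylcypromine positive control for full effect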
CYP2C19 activ – increases human CYP2C19 enzyme activity | 96,000 tested, under 10 active | recombinant CYP2C19, luciferin-H EGE luminescence; active compounds read high; 0 = fully inhibited enzyme, 1 = untreated enzyme | activation factor at 5 µM | AID 1025;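 active means activation factor of at least 2 at 5 µM in the primary screen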;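 further: 0 = wells with 2.5 mM tranylcypromine and 1 = vehicle-only wells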
Cav3 T inh – inhibitors of human Cav3.2 T-type calcium channel | B-score at 10 µM | 4% of 100,000 active | Cav3.2-expressing cells, Fluo-4 calcium fluorescence FDSS; active compounds read low;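 active means single-dose well whose peak fluorescence ratio is a statistical outlier from its plate by either plate-standardised score or position-corrected B-score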
CYP2C9 inhib – human CYP2C9 inhibition | P11712 | CYP2C9 Supersomes, luciferin-H conversion, luminescence | inhibition, % at 5 µM | 20% of 96,000 active | AID 777;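 active means blocking of liver enzyme CYP2C9 beyond about 50% at 5 µM, limit read from the data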
Active calls of the source: *; nt = no result given.

SMILES | CYP2C9 activ | CYP2C19 inhib | CYP2C19 activ | Cav3 T inh | CYP2C9 inhib
c1ccc(-n2ncc3c(NCCN4CCCCC4)ncnc32)cc1 | 0.9 | 18 | 0.8 | 1.2 | 14
Oc1ccc(-n2cnnn2)cc1 | 1.4 | -10 | 1.1 | nt | -41
CCc1ccc(NC(=O)C2(c3ccccc3)CC2(Cl)Cl)cc1 (stereo unspecified) | 0.6 | 33 | 0.7 | -2.8 | 40
Cc1nn(-c2ccccc2)c2c1C(c1ccccc1)C(C#N)=C(N)O2 (stereo unspecified) | 0.1 | 90* | 0.1 | 1.4 | 87*
CCN(CC)Cc1nc2c(c(=O)[nH]1)C1(CCCC1)Cc1ccccc1-2 | 0.1 | 47 | 0.5 | -6.7* | 87*
COC(=O)c1cc(NC(=O)Nc2ccccc2OC)cc(C(=O)OC)c1 | 0.8 | 14 | 0.9 | -1.2 | 18
O=C(N/N=C/c1ccc(Br)o1)/C(=C/c1ccc([N+](=O)[O-])cc1)NC(=O)c1ccccc1 | 0.8 | 52* | 0.5 | -4.9* | 24
CCOc1cc(C)c(Cl)cc1S(=O)(=O)N1CCCC1 | 1.6 | 37 | 0.6 | -2.6 | -60
Cc1ccc(-c2noc(CCCc3ccccc3)n2)cc1 | 1.1 | -5 | 1 | 0.46 | -8
O=C(NCCCCCCNC(=O)c1ccc(Br)s1)c1ccc(Br)s1 | nt | nt | nt | -1.4 | nt
CCCNC(=O)CCn1c(-c2ccc(C)cc2)cc(C(=O)OCC)c1C | 0.4 | 66* | 0.3 | -0.43 | 62*
O=C(Nc1ccc(-n2nncc2-c2ccco2)cc1)c1cc2ccccc2oc1=O | 0.4 | 44 | 0.6 | 1 | 63*
O=C(Nc1nc2ccccc2n1CCOc1ccc(Cl)cc1)c1ccco1 | 0.9 | 2 | 1 | -1.4 | 10
O=C(Oc1cccc(N2C(=O)CCC2=O)c1)c1ccccc1 | nt | nt | nt | 0.2 | nt
O=C(CSc1nnc(Cn2c(=O)sc3ccccc32)n1-c1ccccc1)NCc1ccco1 | nt | nt | nt | 0.95 | nt
COc1cc(C2C(C#N)=C(N)OC3=C2C(=O)CCC3)c([N+](=O)[O-])cc1OC (stereo unspecified) | 1 | -12 | 1.1 | -3.6 | 0
COc1ccc(-n2c(NC(=O)c3ccc(Br)o3)c(C#N)c3nc4ccccc4nc32)cc1 | 0.2 | 2 | 1 | nt | 79*
CSc1ccccc1NC(=O)CN(c1cc(C)cc(C)c1)S(C)(=O)=O | 0.3 | 58* | 0.4 | -2.5 | 71*
Cc1ccccc1-c1nc(CS(=O)CC(=O)NCc2ccccc2)c(C)o1 (stereo unspecified) | 0.2 | 78* | 0.2 | -0.93 | 76*
O=C(CS(=O)(=O)c1c[nH]c2ccccc12)N1CCCc2ccccc21 | 1.8 | 94* | 0.1 | 0.014 | -81
CCOCCCNC(=O)c1c[nH]c2ccc(S(=O)(=O)Nc3cccc(OC)c3)cc2c1=O | 0.3 | 27 | 0.7 | 0.3 | 68*
CCNc1nc(NC(C)C)nc(OCC)n1 | 0.9 | 2 | 1 | 0.1 | 12
CCOC(=O)CN1C(=O)C2Cc3ccccc3CN2C1=S (stereo unspecified) | 0.8 | 70* | 0.3 | -0.93 | 23
Cc1nc2c(c(=O)n1CCC1=CCCCC1)c1nc3ccccc3nc1n2/N=C/c1ccco1 | 0.3 | 35 | 0.7 | nt | 71*
N#CC(c1cccc(Cl)c1)c1ncc(C(F)(F)F)cc1Cl (stereo unspecified) | 0.6 | 89* | 0.1 | -1.4 | 41
SMILES | CYP2C9 activ | CYP2C19 inhib | CYP2C19 activ | Cav3 T inh | CYP2C9 inhib
CCCCCn1c(N(C)Cc2ccccc2)nc2c1c(=O)[nH]c(=O)n2C | 0.8 | 4 | 1 | -3.2 | 18
C=C(C)COc1ccc(-c2[nH]ncc2Oc2ccccc2OCC)c(O)c1 | 0 | 96* | 0 | -0.46 | 100*
Cc1ccccc1CN(c1ccc(C(=O)N2CCc3ccccc3C2)cc1)S(C)(=O)=O | 0.4 | 55* | 0.5 | -2.8 | 63*
Cc1cc(C)cc(NS(=O)(=O)c2ccc3oc(=O)ccc3c2)c1 | 0.4 | 100* | 0 | -1.3 | 62*
CC(C)(C)n1nc2c(c1NC(=O)c1ccc(S(=O)(=O)N3CCCC3)cc1)CSC2 | 0.6 | -11 | 1.1 | -3.5* | 36
O=C(NC(=S)Nc1ccc(Oc2ccc(Cl)cc2)cc1)c1ccccc1 | 0.7 | 8 | 0.9 | -1 | 31
O=C(O)CC(NC(=O)OCc1ccccc1)c1ccc(Br)cc1 (stereo unspecified) | 0.7 | 11 | 0.9 | -1.3 | 30
COC(=O)CSc1nnc(CNc2ccc(OC)cc2)n1C | 1 | 58* | 0.4 | 0.57 | -4
Cc1onc(-c2ccccc2)c1C(=O)NCC1CCN(C(=O)c2c(-c3ccccc3)noc2C)CC1 | 0.7 | 18 | 0.8 | 0.98 | 32
COc1ccc(C2C3=C(N=C4SCC(=O)N42)c2ccccc2CC3)cc1OC (stereo unspecified) | 0.5 | 39 | 0.6 | -0.27 | 54*
